Assay outcomes as filed in PubChem.
In the library only some 1.2% were active in any assay of this set; here they are far more common.
NCOA1 inh: SRC1 coactivator transcriptional activity inhibitors, primary screen, cell-based, luminescence; 360,000 tested, 0.12% active; Nuclear receptor coactivator 1 (Homo sapiens), Q15788; AID 588354, 2011; HEK293 GAL4-SRC1 luciferase reporter; inhibition, % at 3.6 µM;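 active = inhibition above the campaign mean plus 3 SD, with each screening campaign given its own cutoff, cut at about 60% in these data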;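 also: 0% = DMSO treated cells and 100% = gossypol at 36 µM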
SRC3 inh: SRC3 coactivator transcriptional activity inhibitors, primary screen, cell-based, luminescence. HEK293 GAL4-SRC3 luciferase reporter. 360,000 tested, 0.17% active. inhibition, % at 3.6 µM. Nuclear receptor coactivator 3 (Homo sapiens), Q9Y6Q9. AID 588352, 2011;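 active = inhibition above a per-campaign cutoff, the mean of all compounds plus 3 SD, cut at about 60% in these data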;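 also: 0% = DMSO-treated cells and 100% = gossypol-treated cells at 36 µM; higher means less SRC3-driven luciferase light from the GAL4 reporter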
Gli-Sufu antag: Gli-Sufu pathway antagonists, primary screen, luciferase luminescence, Sufu-KO-LIGHT cells, uHTS; Sufu-KO-LIGHT fibroblasts, Gli luciferase reporter luminescence; inhibition, % at 5 µM; 340,000 tested, 0.74% active;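 active = inhibition above about 55%, limit read from the data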;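 also: 0% = DMSO-treated cells and 100% = wells with medium but no cells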
COUP-TFII inh: NR2F2 transcriptional activity inhibitors, primary screen, cell-based, luciferase reporter, HEK293T, luminescence; COUP transcription factor 2 (Homo sapiens), P24468; HEK293T NGFI-A luciferase reporter; inhibition, % at 8.6 µM; 370,000 tested, 0.7% active;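 active = inhibition above a per-plate cutoff, mean inhibition of test wells between control levels plus 3 SD, cut at about 38% in these data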;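 also: cells cotransfected with COUP-TFII expression vector driving the NGFI-A reporter; 0% = median of COUP-TF2 test wells and 100% = reporter-only cells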
SRC2 inh: inhibition of GAL4-SRC2 driven luciferase reporter, primary screen, SRC2 inhibitor project, cell-based, luminescence; 370,000 tested, 0.17% active; inhibition, % at 9 µM; HEK293 GAL4-SRC2 luciferase reporter; Nuclear receptor coactivator 2 (Homo sapiens), Q15596; AID 651957, 2012;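 active = inhibition above the mean inhibition of all tested compounds plus 3 SD, set per campaign, cut at about 52% in these data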;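 also: 0% = DMSO treated cells and 100% = cells given Gossypol at 36 µM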
LRH-1 inv ag: LRH-1 (NR5A2) inverse agonists, primary screen, cell-based, luminescence, HEK293T, StAR-luciferase reporter. inhibition, % at 3.6 µM. 360,000 tested, 0.13% active. LRH-1 transfected, 24 h;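 active = inhibition above the mean inhibition of all tested compounds plus 3 SD, cut at about 73% in these data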;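 also: 0% = DMSO wells and 100% = reporter-only cells lacking LRH-1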
Gli antag conf: Gli-SUFU pathway antagonists, confirmation, single concentration, luciferase luminescence, Sufu-KO-LIGHT cells | 2,500 tested, 40% active | Gli luciferase reporter | AID 602428, 2012 | shares compounds with Gli-Sufu antag | inhibition, % at 5 µM;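 active = mean inhibition at 5 µM reaching about 45%, limit read from the data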;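 also: plate controls were DMSO-treated cells for no effect and wells lacking cells for full effect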
SufuKO cytotox: cytotoxicity in Sufu-KO-LIGHT cells, confirmation, cytotoxicity control for Gli-SUFU antagonist project, cell-based, ATP luminescence, single concentration | cytotoxicity, % at 5 µM | shares compounds with Gli-Sufu antag | 2,500 tested, 32% active;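 active = mean cytotoxicity at 5 µM above about 25%, limit read from the data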;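 also: cells exposed to compound overnight for roughly 16 to 18 hours; plate controls were DMSO wells with cells for no effect and medium without cells for full effect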
Wnt3a cs: Wnt3a reporter signal inhibition, confirmation, counter-screen for Gli-SUFU antagonist project, Wnt-LIGHT cells, luminescence, single concentration; 2,500 tested, 20% active; Wnt3a-driven luciferase reporter; shares compounds with Gli-Sufu antag; AID 651995, 2013; inhibition, % at 6.25 µM;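 active = mean inhibition above about 25%, limit read from the data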
* marks the source's active call; other numbers are inactive results; x = no result shown.

SMILES	NCOA1 inh	SRC3 inh	Gli-Sufu antag	COUP-TFII inh	SRC2 inh	LRH-1 inv ag	Gli antag conf	SufuKO cytotox	Wnt3a cs
COc1ccc(N(C)S(=O)(=O)c2cccc(C(=O)Nc3nc4ccccc4[nH]3)c2)cc1	5	10	7	-10	10	-22	x	x	x
Cc1nc2ncnn2c(N2CCN(S(=O)(=O)c3ccc(Br)cc3)CC2)c1C	14	20	57*	-9	1	1	33	1	1
O=C(Nc1ccc(OCCO)cc1)c1csc([C@@H]2O[C@H](CO)[C@H](O)[C@H](O)[C@H]2O)n1	-6	-4	x	2	-15	3	x	x	x
CCc1c(-c2ccc(Br)cc2)ncn1CCc1ccccc1OC	x	x	x	0	-4	x	x	x	x
COc1ccccc1OCCNC(=O)C1CC(=O)N(c2cccc(SC)c2)C1 (stereo not drawn)	1	11	95*	2	-5	7	28	20	-26
COc1ccc(-c2cc(C(F)(F)F)n3ncc(C(=O)N4CCCCC4c4cccnc4)c3n2)cc1 (stereo not drawn)	1	13	52	-18	-7	2	30	11	9
COc1cccc(CNC(=O)[C@H]2CCCN2C(=O)[C@H]2CCCN2C(=O)N2CCCCC2)c1	x	x	x	3	-10	x	x	x	x
COc1cccc(-c2ccc(CC[C@H]3O[C@H]4CC[C@H](CO)O[C@H]4C[C@H]3NS(C)(=O)=O)cc2)c1	x	x	x	-22	-12	x	x	x	x
O=C(CN1CCSCC1)c1c[nH]c2ccccc12	-3	-1	99*	-4	-40	-3	22	9	-34
Cc1c(F)cccc1NS(=O)(=O)c1ccc2c(c1)n(C)c(=O)c(=O)n2C	16	11	53	-18	-9	14	7	9	-21
C#CC[N+]1(CC#Cc2ccccc2)CCCC1	-28	26	1	-6	-14	7	x	x	x
Cn1cnnc1SCc1ccc(C(=O)N=Nc2c(O)n(Cc3ccc(Cl)cc3)c3ccccc23)cc1	2	-3	52	34	-12	4	22	6	-5
CCOc1ccc(-n2c(C)c(C(=O)OC)c3cc(O)ccc32)cc1	-19	17	-28	8	15	-10	x	x	x
COc1ccc(-n2cc(-c3ccc(Cl)cc3)[nH]c2=S)cc1	-32	-34	-46	-18	-74	-58	x	x	x
Cc1c(C(=O)N2CCN(Cc3ccccc3)CC2)oc2c1C(=O)CC(C)(C)C2	-6	11	52	-3	-8	-12	15	13	-44
CCOC(=O)c1sc(NC(=O)c2cc(-c3ccccc3)nc3ccccc23)c(C#N)c1C	-15	-5	53	-5	-8	-5	74*	11	65*
CN(C)c1ccccc1C(=O)N1CCCC(C(=O)c2ccc3ccccc3c2)C1 (stereo not drawn)	1	21	61*	-2	9	2	26	7	-20
CCC(C)(C)n1nnnc1C(c1cc2ccc(OC)cc2[nH]c1=O)N1CCc2ccccc21 (stereo not drawn)	4	0	56*	-26	17	23	27	11	-3
CC1CCN(C(=O)c2ncn3c2C(=O)NC[C@H]3C)CC1	x	x	x	-3	-8	x	x	x	x
O=C(Cc1ccc(F)cc1)NCCS(=O)(=O)N1CCN(c2ccccc2)CC1	7	5	97*	1	6	-9	10	8	-56
CCC(CC)CN1C(N(C)C)=NC[C@@H]1CC(C)C	-16	-3	56*	-22	-7	2	51*	16	25
C=Cn1cc[n+](CC(=O)c2ccc(-c3ccccc3)cc2)c1	11	5	53	1	-2	4	37	8	-29
CC(=O)N1CCC(C(=O)N2CCN(S(=O)(=O)c3ccc(Cl)s3)CC2)CC1	7	23	97*	14	-1	3	15	22	11
CCCC1=Nc2cc(C(=O)N3CCCC3)ccc2Sc2ccc(C)cc21	-10	-4	53	14	-5	-12	34	3	15
Cc1cc(C(=O)NN=Cc2cccc(O)c2)n[nH]1	x	x	x	-30	-39	x	x	x	x
SMILES	NCOA1 inh	SRC3 inh	Gli-Sufu antag	COUP-TFII inh	SRC2 inh	LRH-1 inv ag	Gli antag conf	SufuKO cytotox	Wnt3a cs
O=Cc1cn(-c2ccccc2)nc1-c1ccccc1	-17	-36	-35	0	-28	-38	x	x	x
S=C(NCCc1ccccc1)Nc1ccc(Cl)cc1Cl	-14	-1	65*	-2	-17	-20	13	10	-30
COCCCNC(=O)C[C@H]1C[C@@]2(C(=O)OC)C(=C[C@H](C(C)C)O[C@@H]2C2CC2)N(Cc2cccc3ccccc23)C1=O	x	x	x	12	2	x	x	x	x
Cc1c(C(=O)OCC(=O)N2CC(=O)Nc3ccccc32)oc2ccccc12	8	-8	94*	9	4	17	12	14	-35
O=S1(=O)CC2c3ccccc3CCN2CN1Cc1ccccc1 (stereo not drawn)	x	x	x	-26	2	x	x	x	x
FC(F)(F)c1ccc(/C=N/NC(=S)NC2CCCCC2)cc1	0	8	3	10	-21	-20	x	x	x
CCCN1CCCCC(NC(C)=O)C1=O (stereo not drawn)	x	x	x	-12	-5	x	x	x	x
c1cnc(SCC2CCCCC2)c(-c2nc3ccccc3[nH]2)c1	x	x	x	5	-14	x	x	x	x
COc1cccc(-c2nc(CS(=O)(=O)CC(=O)NCCCN3CCOCC3)c(C)o2)c1	0	-5	-10	-22	8	2	x	x	x
O=C(N/N=C\c1c(O)ccc2ccccc12)c1ccc(Cn2cccn2)o1	24	33	58*	-14	29	25	69*	26*	59*
Cc1ccc(-c2nc3sc4c(N)ncnc4c3c3c2CCCC3)cc1	-13	4	55	7	3	-4	28	-14	25*
